# Among all 640,000 compounds or so, about 9,300 (1.5%) were called active. This excerpt belongs to a sample that is enriched for actives. Unmarked numbers belong to inactive results. No stated cut-off is given here; in the data, active means inhibition above about 32%; inactive means the rest.
# Test: TEAD-YAP interaction inhibition, primary screen, TEAD-YAP interaction inhibitor project, luminescence, HEK-TIYL cells (AID 1259422);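 further: 0% = median of test compound wells and 100% = reference inhibitor wells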
# Details: TEAD-Gal4/YAP UAS-luciferase luminescence, at 9.12 µM, hits give high values
row,SMILES,inhibition
1,c1ccc2c(CCNC3CC4CCC3C4)c[nH]c2c1 (stereo not given),-1.36%
2,O=C(Cc1ccc(F)cc1)N(Cc1ccco1)C1CCN(Cc2ccncc2)CC1,-7.86%
3,CCCCC[n+]1ccc(-c2cc[n+](CCCCC)cc2)cc1,56.5% (active)
4,C=C(C)CN(CC)C(C)Cc1ccc(OC)c(OC)c1 (stereo not given),-4.32%
5,CCCCOc1ccccc1C1C(C#N)=C(N)Oc2c1c(=O)oc1ccccc21 (stereo not given),-0.47%
6,C(=N\N1CCCCC1)/c1c[nH]c2ccccc12,4.68%
7,C[C@@H]1C[C@H]2CC[C@H](O2)[C@H](C)C(=O)O[C@@H](C)C[C@@H]2CC[C@@H](O2)[C@@H](C)C(=O)O[C@H](C)C[C@H]2CC[C@H](O2)[C@H](C)C(=O)O[C@@H](C)C[C@@H]2CC[C@@H](O2)[C@@H](C)C(=O)O1,94.6% (active)
8,CCOC(=O)C1C2NC(=S)NC1(C)Oc1cc(OC)ccc12 (stereo not given),0.95%
9,CC[n+]1c(/C=C/C=C2\N(C)c3ccccc3C2(C)C)n(-c2ccccc2)c2ccc(Cl)cc21,91.8% (active)
10,CN[C@@H]1C[C@H]2O[C@@](C)([C@@H]1OC)n1c3ccccc3c3c4c(c5c6ccccc6n2c5c31)C(=O)NC4,102% (active)
11,COc1ccc2c(c1)c(C(=O)N1CCN(C)CC1)c(C)n2C,-6.79%
12,O=C(c1ccccc1)c1cc(Cl)ccc1N1C(=O)c2ccccc2C1=O,-3.06%
13,O=C1CC(=O)N(C2CCCCCC2)C(=O)N1,-0.34%
14,CCOc1cc2c(cc1C=C(C#N)C#N)OCO2,-1.58%
15,C=C1C[C@@H](c2ccccc2)N2CCC[C@H]2[C@H]1C,-6.5%
16,Cc1ccc(NC(=O)C2C3c4ccccc4C(c4ccccc43)C2C(=O)O)cc1 (stereo not given),-0.29%
17,COc1ccc(C(C[N+](=O)[O-])c2c(-c3ccccc3)[nH]c3ccccc23)cc1 (stereo not given),52.6% (active)
18,CCC(=O)C1=C(C)OC(N)=C(C(=O)OC)C12C(=O)Nc1ccccc12 (stereo not given),3.18%

row,SMILES,inhibition
1,N#C/C(=C\c1cc2c(cc1Cl)OCO2)c1nn(CCO)c(N)c1C#N,-18.8%
2,COc1ccc(C=C(C#N)C#N)c(C)c1C,-13.8%
3,CC(=O)Nc1cc([N+](=O)[O-])ccc1N1CCN(C)CC1,-2.87%
4,N#Cc1ccc(NC(=O)COC(=O)CCC2CCCC2)cc1Cl,0.25%
5,COc1ccc(-n2c(-c3ccccc3)nc3ccccc3c2=O)cc1,1.69%
6,COc1cc(CN2CCN(C)CC2)ccc1O,4.62%
7,Cc1cc2c(cc1Br)NC(=O)C2(c1c(O)n(C)c(=O)n(C)c1=O)C(C#N)C#N (stereo not given),-14.6%
8,CCOc1ccc(C(Nc2ccccc2)P2(=S)OCC(C)(C)CO2)cc1 (stereo not given),5.04%
9,CCOC(=O)C1=C(N)Oc2n[nH]c(C)c2C12C(=O)Nc1ccc(Br)cc12 (stereo not given),4.72%
10,Cc1ccc2nc(NC(=O)c3c(O)c4c(n(Cc5ccco5)c3=O)CCCC4)sc2c1,-4.37%
11,c1ccc2c(c1)[I+]c1ccccc1-2,60% (active)
12,CCCCCCOc1ccc(C=C2C(=O)NC(=S)NC2=O)cc1,13%
13,O=C1NC(=S)NC(=O)C1=Cc1ccc(-c2ccccc2)o1,1.36%
14,COc1cc(/C=C2\C(=O)NC(=O)N(c3ccccc3)C2=O)ccc1O,11.5%
15,CC1=CC(=Cc2sc3ccccc3[n+]2C)C=C(C)O1,85.8% (active)
16,Cc1[nH]c2c(F)cccc2c1CCN,1.82%
17,CN(C)P(=O)(c1cccc(C(=O)O)c1)N(C)C,-4.89%

# Reference: PubChem BioAssay AID1259422 (The Scripps Research Institute Molecular Screening Center, 2018)
